# Assay outcomes from PubChem BioAssay.
# HT1080-NT tox – kills 2HG-producing HT-1080-NT fibrosarcoma cells. Potency, µM (series often up to 46.1 µM), hits mostly cytotoxic. HT-1080-NT fibrosarcoma viability, CellTiter-Glo ATP luminescence, 48 h. 360,000 tested, 1.6% active. AID 686970;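 also: NT is the 2HG producing partner of a matched IDH1 knockdown line; nearly all actives have a fitted effect of over 55% in size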
#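 Fibrosarcoma NT cells, 750 per well in 5% FBS RPMI, were exposed to compound for 48 hours. Viability: CellTiter-Glo luminescence.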
# HT1080 IDH1KD tx – toxicity to HT-1080 IDH1 knockdown cells (counter line); HT-1080 IDH1 knockdown viability, ATP luminescence, 48 h; Potency, µM (titrated, usually from 46.1 µM), usual class: cytotoxic; 360,000 tested, 2% active
#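 IDH1KD HT-1080 cells, 750/well, RPMI + 5% FBS; compound pinned after 2 h settling; 48 h, 37 °C; CellTiter-Glo luminescence; % activity normalised to DMSO and no-cell wells; curves fitted, classed by r2 and efficacy.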
# MCF10A rerep – DNA re-replication induction in MCF 10a cells; MCF 10A DNA re-replication, Hoechst nuclear intensity, 48 h; Potency, µM (top dose mostly 46.1 µM), usual class: activators; 350,000 tested, 2.9% active; AID 624296; also: nearly all actives have a fitted effect of over 50% in size
# SW480 rerep – DNA re-replication induction in SW480 cells; SW480 DNA re-replication, Hoechst DNA content imaging, 48 h; 340,000 tested, 1.8% active; AID 624297; Potency, µM (titrated, usually from 46.1 µM), usual class: activators; also: nearly all actives have a fitted effect of over 55% in size
#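 Image-based DNA-content assay: after two days of treatment, nuclei were labelled with the DNA dye Hoechst and imaged, and hits were compounds raising the count of nuclei showing high fluorescence intensity.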
# KB-3-1 tox – kills parental KB-3-1 adenocarcinoma cells; KB-3-1 viability, CellTiter-Glo ATP luminescence, 72 h; Potency, µM (top dose mostly 46.1 µM), usual class: cytotoxic; 400,000 tested, 1.4% active; also: nearly all actives have a fitted effect of over 60% in size
#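 Cells are dispensed, compounds pinned in, plates held at 37 °C for 72 h, then CellTiter-Glo is added and luminescence read after 10 minutes. Cell line: parental KB-3-1 in phenol-red-free DMEM, 10% FBS.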
# KB-V1 MDR tox – kills drug-selected multidrug resistant KB-V1 cells; KB-V1 MDR cells viability, CellTiter-Glo, 72 h; Potency, µM (highest dose often 46.1 µM), usual class: cytotoxic; AID 1347076; 400,000 tested, 3.4% active; also: nearly all actives have a fitted effect of over 60% in size
#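 qHTS viability screen in drug-selected KB-V1 MDR cells: 72 h compound treatment at 37 degrees C, ATP luminescence end point.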
# A number is an active result; n = inactive; u = inconclusive; x = no result given; [ ] = remark or other dose. Sampled rows, rich in hits. Any-hit rate of the full collection: about 8%. Calls follow the shape of the dose curve; as a rule, active = well fitted curve in the direction sought with a large enough effect; inconclusive = small, poorly fitted or top-dose-only effect, or another doubt; inactive = no such curve, though single readings can be large; an effect the other way counts as inactive or inconclusive.
SMILES,HT1080-NT tox,HT1080 IDH1KD tx,MCF10A rerep,SW480 rerep,KB-3-1 tox,KB-V1 MDR tox
c1ccc2c(c1)NC1(CCCCCC1)n1c-2nc2ccccc21,n,n,n,n,n,n
CCN(Cc1ccccc1)C(=S)NC(=O)c1ccccc1Br,n,n,n,11.6µM,u,u
Cc1ccccc1NC(=O)CCC(=O)N/N=C/c1cc([N+](=O)[O-])ccc1O,n,u,u,u,n,21µM
COCCCNC(=O)CN1C(=O)/C(=C/c2ccccc2)Sc2ccccc21,u,n,n,n,n,u
COc1cc(/C=N/NC(=O)CCn2c3ccccc3c3ccccc32)cc(OC)c1OC,n,n,n,n,n,4.6µM
COc1ccccc1C(=O)Nc1ccnn1C1CCN(Cc2csc(C(C)=O)c2)CC1,n,n,n,n,n,n
N#C/C(=N\Nc1cccc(C(F)(F)F)c1)C(=O)c1ccsc1,4.6µM,u,u,n,16µM,3.3µM
Cc1cc(C[n+]2ncsc2N)c2ncccc2c1,n,n,n,n,n,n
COc1ccc(-c2c(-c3ccccc3OC)sc3ccccc23)cc1,n,n,u,n,n,n
Cc1ccc(N2C(=O)c3cccc4c([N+](=O)[O-])ccc(c34)C2=O)c2cccnc12,u,u,2.6µM,2.1µM,0.065µM,u
COc1ccc(CNc2ncnc3c2[nH]c2cc(OC)c(OC)cc23)cc1,n,u,u,n,n,n
COc1ccc(C(=O)Nc2nc(-c3nnn(-c4cc(OC)ccc4OC)c3C)ns2)cc1,x,x,x,x,n,n
O=C1CC(c2cccc(Br)c2)C2=C(COC2=O)N1 (stereo unspecified),n,n,n,n,n,n
Cc1cc(C)n(CCNC(=O)[C@H]2O[C@@H](n3cnc4c(N)ncnc43)[C@H](O)[C@@H]2O)n1,n,n,x,x,n,n
CN(Cc1cn(C)nc1-c1ccc(Oc2ccccc2)cc1)Cc1cnc2ccccn12,29µM,n,23µM,n,n,n
CSc1nc(NCC(C)C)c2c3c(sc2n1)CN(C)CC3,n,u,n,n,n,18µM
O=C(NC(=S)Nc1ccccn1)c1cc(-c2ccccc2)nc2ccccc12,n,n,n,u,n,16µM
Cc1ccc(S(=O)(=O)c2cn(Cc3ccc(F)cc3)c3cc4c(cc3c2=O)OCO4)cc1,n,n,n,n,n,n
CCOc1ccccc1C(=O)NC1CCN(Cc2nnnn2C2CCCC2)CC1,n,n,n,n,n,9.2µM
COc1ccc(CCNC(=O)CCOc2ccc(C)cc2)cc1OC,n,n,n,n,n,n
COc1ccccc1-n1c(-c2ccccc2)n[nH]c1=S,u,2.59µM,u,n,u,n
COc1ccc(C(=O)Nc2ccc3[nH]c(-c4cccc(OC)c4)cc(=O)c3c2)cc1,u,u,0.58µM,0.65µM,0.73µM,n
Cc1ccsc1/C=N\NC(=O)c1n[nH]c2c1CCC2,6.5µM,7.3µM,8.2µM,13µM,3.3µM,4.6µM
CC1(C)Cc2nc3oc4c(=O)n(CC(=O)Nc5cccc(Cl)c5)cnc4c3cc2CO1,n,n,n,18µM,n,n
CN1CCN(c2ccc(NC(=O)c3ccc(-c4ccccc4F)o3)cc2)CC1,n,n,n,n,n,u
SMILES,HT1080-NT tox,HT1080 IDH1KD tx,MCF10A rerep,SW480 rerep,KB-3-1 tox,KB-V1 MDR tox
O=C(O)/C=C/C(=O)c1ccc2c(c1)CCc1ccccc1-2,18µM,u,3.7µM,4.1µM,13µM,u
COc1ccc(/C=N/OCC(=O)NC(c2ccccc2)c2ccccc2)cc1OC,n,n,n,n,u,2.31µM
COc1ccc(-n2nc3ccccc3n2)cc1,n,n,n,n,n,u
CCSc1nnc(NC(=O)CSc2nnc(Cc3cccn3C)n2-c2ccc(F)cc2)s1,n,n,u,n,n,16µM
CC1CCc2nc(NC(=O)CN3CCN(c4ccc(F)cc4)CC3)sc2C1 (stereo unspecified),n,n,n,n,n,n
Cc1ccc(NC(=O)N2CCN(C/C=C/c3ccccc3)CC2)cc1,n,n,n,n,n,n
CCc1ccc(NC(=O)c2ccc(F)c(S(=O)(=O)NCC3COc4ccccc4O3)c2)cc1 (stereo unspecified),n,n,n,n,u,3.3µM
Nc1nc2ccc(-c3nc4ccccc4o3)cc2s1,n,n,u,n,5.8µM,1µM
CSc1c(CC(=O)NCCO)n(C)c2ccccc12,n,n,n,n,n,n
CSc1nc2nc(-c3ccccc3)cc(=O)n2[nH]1,n,n,n,n[9.22 µM],n,n
CCCCN(CCCC)CCCNC(=O)C1CC(c2cc(C(F)(F)F)cc(C(F)(F)F)c2)=NO1 (stereo unspecified),n,n,n,n,n,u
CC12CCC(C/C1=N\N=C1\NC(=O)/C(=C\c3ccc(Cl)cc3)S1)C2(C)C (stereo unspecified),16.4µM,20.6µM,5.17µM,u,u,u
N/C(Cc1ccc([N+](=O)[O-])cc1)=N\OC(=O)c1ccc([N+](=O)[O-])cc1,n,n,n,n,n,u
N#CC1(c2ccc(NC(=O)c3ccccc3F)cc2)CCCC1,n,n,n,n,u,23µM
COc1ccccc1OCCn1c(=O)sc2ccccc21,n,n,n,n,n,15µM
O=C1CN(c2nc(-c3ccccc3)c3cc(Cl)ccc3n2)c2ccccc2N1,n,n,n,u,n,n
COc1ccc(N(C(C)=O)C2SC(=O)N(c3ccccc3)C2=O)cc1 (stereo unspecified),n,n,x,x,x,x
CC(C)c1ccc(CC(=O)N2CCC2(C)C(=O)Nc2ccc3c(c2)OCCO3)cc1 (stereo unspecified),n,n,x,x,n,16.4µM
Cc1ccc(C(C(=O)NC2CCCCC2)N(Cc2ccco2)C(=O)Cc2c[nH]c3ccccc23)o1 (stereo unspecified),n,n,u,n,n,10.3µM
O=[N+]([O-])c1cc(Br)c(O)c(/C=N/Nc2nnnn2-c2cccc3ccccc23)c1,u,n,4.11µM,n,n,u
Cc1cc([N+](=O)[O-])nn1CCCC(=O)O,n,n,n,n,n,u
O=C(N/N=C\c1cc(Cl)ccc1O)c1ccc(S(=O)(=O)N2CCCCC2)cc1,7.3µM,2.3µM,15µM,7.3µM,u,u
